# Data from PubChem BioAssay AID1159580 (chemical genetic matrix, 2015).
# Several values for one entry are separate records, joined by “and”; a condition that tells them apart may be missing. Equal values may be shown once. In all, about 5,500 compounds went through this assay and about 2,000 (36%) were called active. Not shown: some 18% with an inconclusive outcome. The list shows a part of the results. A number with no mark means an inactive call. Cut-off read from the data, not from the text of the source: active = normalized growth mostly below about 0.91 (no sharp cut-off); inconclusive = no clear call, values can overlap the other calls; inactive = mostly above about 0.92.
# Experiment: chemical genetic growth profiling, strain panel (AID 1159580);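 note: tested at 20 µM; growth read once vehicle control cultures reached saturation at 30 °C; 1 = growth at the plate median or of vehicle wells; lower values mean less growth of the strain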
# Conditions: S. cerevisiae deletion strains, growth OD
structure (smiles),measurement,setting,value
O=c1cc(-c2ccccc2)oc2cc(O)c(O)c(O)c12,normalized growth,"locus YAL013W, strain DEP1, hits give low values",0.367 (active)
same,normalized growth,"locus YAL021C, strain ccr4, hits give low values",0.0818 (active)
same,normalized growth,"locus YAL026C, strain drs2, hits give low values",0.198 (active)
same,normalized growth,"locus YAL030W, strain snc1, hits give low values",0.562 (active)
same,normalized growth,"locus YBL061C, strain skt5, hits give low values",0.449 (active)
same,normalized growth,"locus YBR009C, strain hhf1, hits give low values",0.535 (active)
same,normalized growth,"locus YBR021W, strain FUR4, hits give low values",0.885
same,normalized growth,"locus YBR023C, strain chs3, hits give low values",0.279 (active)
same,normalized growth,"locus YBR171W, strain sec66, hits give low values",0.386 (active)
same,normalized growth,"locus YBR229C, strain ROT2, hits give low values",0.458 (active)
same,normalized growth,"locus YBR231C, strain swc5, hits give low values",0.29 (active)
same,normalized growth,"locus YBR279W, strain paf1, hits give low values",0.574 (active)
same,normalized growth,"locus YCL011C, strain gbp2, hits give low values",0.565 (active)
same,normalized growth,"locus YCL016C, strain dcc1, hits give low values",0.683 (active)
same,normalized growth,"locus YCL029C, strain bik1, hits give low values",0.174 (active)
same,normalized growth,"locus YCL069W, strain vba3, hits give low values",0.608 (active)
same,normalized growth,"locus YCR088W, strain abp1, hits give low values",0.604 (active)
same,normalized growth,"locus YDL005C, strain med2, hits give low values",0.636 (active)
same,normalized growth,"locus YDL035C, strain GPR1, hits give low values",0.402 (active)
same,normalized growth,"locus YDL040C, strain nat1, hits give low values",0.612 (active)
same,normalized growth,"locus YDL074C, strain BRE1, hits give low values",0.219 (active)
same,normalized growth,"locus YDL101C, strain DUN1, hits give low values",0.115 (active)
same,normalized growth,"locus YDL134C, strain PPH21, hits give low values",0.586 (active)
same,normalized growth,"locus YDL185W, strain tfp1, hits give low values",0.549 (active)
same,normalized growth,"locus YDL192W, strain arf1, hits give low values",0.512 (active)
same,normalized growth,"locus YDR001C, strain nth1, hits give low values",0.721 (active)
same,normalized growth,"locus YDR069C, strain doa4, hits give low values",0.127 (active)
same,normalized growth,"locus YDR101C, strain arx1, hits give low values",0.176 (active)
same,normalized growth,"locus YDR137W, strain rgp1, hits give low values",0.161 (active)
same,normalized growth,"locus YDR150W, strain NUM1, hits give low values",0.591 (active)
same,normalized growth,"locus YDR159W, strain sac3, hits give low values",0.148 (active)
same,normalized growth,"locus YDR162C, strain NBP2, hits give low values",0.224 (active)
same,normalized growth,"locus YDR195W, strain ref2",0.327 (active)
same,normalized growth,"locus YDR297W, strain sur2, hits give low values",0.445 (active)
same,normalized growth,"locus YDR318W, strain mcm21, hits give low values",0.589 (active)
same,normalized growth,"locus YDR334W, strain swr1, hits give low values",0.351 (active)
same,normalized growth,"locus YDR335W, strain msn5, hits give low values",0.138 (active)
same,normalized growth,"locus YDR388W, hits give low values",0.555 (active)
same,normalized growth,"locus YDR392W, strain spt3, hits give low values",0.562 (active)
same,normalized growth,"locus YDR502C, strain sam2, hits give low values",0.214 (active)
same,normalized growth,"locus YEL003W, strain gim4, hits give low values",0.291 (active)
same,normalized growth,"locus YEL037C, strain rad23, hits give low values",0.407 (active)
same,normalized growth,"locus YEL061C, strain CIN8 (second series), hits give low values",0.695 (active)
same,normalized growth,"locus YEL061C, strain CIN8, hits give low values",0.496 (active)
same,normalized growth,"locus YER015W, strain faa2, hits give low values",0.287 (active)
same,normalized growth,"locus YER016W, strain bim1, hits give low values",0.736 (active)
same,normalized growth,"locus YER110C, hits give low values",0.851 (active)
same,normalized growth,"locus YER111C, strain swi4, hits give low values",0.113 (active)
same,normalized growth,"locus YER155C, strain BEM2 (second series), hits give low values",0.338 (active)
same,normalized growth,"locus YER155C, strain BEM2, hits give low values",0.449 (active)
same,normalized growth,"locus YER167W, strain BCK2, hits give low values",0.573 (active)
same,normalized growth,"locus YFR010W, strain ubp6, hits give low values",0.218 (active)
same,normalized growth,"locus YGL078C, strain dbp3, hits give low values",0.84 (active)
same,normalized growth,"locus YGL086W, strain mad1, hits give low values",0.636 (active)
same,normalized growth,"locus YGL167C, strain pmr1, hits give low values",0.396 (active)
same,normalized growth,"locus YGL173C, strain kem1, hits give low values",0.23 (active)
same,normalized growth,"locus YGL227W, strain vid30, hits give low values",0.677 (active)
same,normalized growth,"locus YGL240W, strain doc1, hits give low values",0.657 (active)
same,normalized growth,"locus YGL248W, strain PDE1, hits give low values",0.561 (active)
same,normalized growth,"locus YGL253W, strain hxk2, hits give low values",0.485 (active)
same,normalized growth,"locus YGR078C, strain PAC10, hits give low values",0.536 (active)
same,normalized growth,"locus YGR135W, strain pre9, hits give low values",0.443 (active)
same,normalized growth,"locus YGR229C, strain SMI1, hits give low values",0.107 (active)
same,normalized growth,"locus YGR252W, strain gcn5, hits give low values",0.576 (active)
same,normalized growth,"locus YHR013C, strain ard1, hits give low values",0.504 (active)
same,normalized growth,"locus YHR027C, strain rpn1, hits give low values",0.295 (active)
same,normalized growth,"locus YHR030C, strain SLT2, hits give low values",0.304 (active) and 0.677 (active)
same,normalized growth,"locus YHR079C, strain IRE1 (second series), hits give low values",0.139 (active)
same,normalized growth,"locus YHR079C, strain IRE1, hits give low values",0.612 (active)
same,normalized growth,"locus YHR094C, strain hxt1, hits give low values",0.699 (active)
same,normalized growth,"locus YHR129C, strain ARP1, hits give low values",0.531 (active)
same,normalized growth,"locus YHR142W, strain chs7, hits give low values",0.285 (active)
same,normalized growth,"locus YHR200W, strain rpn10, hits give low values",0.604 (active)
same,normalized growth,"locus YIL066C, strain RNR3, hits give low values",0.425 (active)
same,normalized growth,"locus YIL073C, strain SPO22, hits give low values",0.381 (active)
same,normalized growth,"locus YIL125W, strain kgd1, hits give low values",0.808 (active)
same,normalized growth,"locus YIR030C, strain dcg1, hits give low values",0.359 (active)
same,normalized growth,"locus YJL092W, strain hpr5, hits give low values",0.531 (active)
same,normalized growth,"locus YJL095W, strain BCK1 (second series), hits give low values",0.218 (active)
same,normalized growth,"locus YJL095W, strain BCK1, hits give low values",0.0738 (active) and 0.684 (active)
same,normalized growth,"locus YJL115W, strain asf1, hits give low values",0.648 (active)
same,normalized growth,"locus YJL129C, strain trk1, hits give low values",0.312 (active)
same,normalized growth,"locus YJL134W, strain LCB3, hits give low values",0.588 (active)
same,normalized growth,"locus YJL154C, strain vps35, hits give low values",0.68 (active)
same,normalized growth,"locus YJL164C, strain tpk1, hits give low values",0.347 (active)
same,normalized growth,"locus YJL166W, strain qcr8, hits give low values",0.437 (active)
same,normalized growth,"locus YJL168C, strain set2, hits give low values",0.808 (active)
same,normalized growth,"locus YJL187C, strain SWE1 (second series), hits give low values",0.106 (active)
same,normalized growth,"locus YJR043C, strain POL32, hits give low values",0.288 (active)
same,normalized growth,"locus YJR066W, strain TOR1, hits give low values",0.68 (active)
same,normalized growth,"locus YJR075W, strain HOC1, hits give low values",0.558 (active)
